# Many of the other results were omitted from the sample, so hits are more common in it than they were.
# Marburg entry inh = blocks Marburg virus binding to or entry into cells; Marburg virus pseudotyped entry inhibition, cell reporter; Potency, µM (highest dose often 37.8 µM), most hits filed as inhibitors; actives 1.8% (n = 300,000); AID 540276; calls by dose curve; tested in HEK293 cells
# Cycloheximide cs = counter-screen for Shiga toxin inhibitors: cycloheximide protein synthesis inhibition. actives 12% (n = 300,000). max response, %. cell reporter, cycloheximide protein synthesis inhibition counterscreen; in the data active means max response mostly above about 13%, no sharp cut-off; inactive means mostly below about 14%; further: read at 38.3 µM for the half of the compounds with a filed dose
# Vaccinia Venus = inhibitors of vaccinia virus (Venus reporter); Vaccinia virus Venus reporter expression, fluorescence; Potency, µM (series often up to 36.5 µM), actives largely listed as inhibitors; actives 0.46% (n = 330,000); AID 720580; calls by dose curve; tested in A549 cells; further: nearly all actives have a fitted effect of over 30% in size
# VACV mCherry inh = vaccinia inhibition (mCherry reporter); Vaccinia virus mCherry reporter infection, fluorescence; Potency, µM (series often up to 36.5 µM), hits mostly inhibitors; actives 0.63% (n = 310,000); calls by dose curve; tested in A549 cells; further: nearly all actives have a fitted effect of over 35% in size
# Shiga toxin inh = Shiga toxin inhibition; Vero cells, Shiga toxin protein synthesis inhibition reporter; inhibition, % at 38.7 µM; actives 9.2% (n = 290,000); AID 2315; in the data active means inhibition mostly above about 28%, no sharp cut-off; inactive means mostly below about 43%
# LASV entry inh = Lassa virus entry inhibition; Potency, µM (highest dose often 37.9 µM), hits mostly inhibitors; Lassa virus pseudotype entry inhibition, cell reporter; actives 1.2% (n = 300,000); calls by dose curve; tested in HEK293 cells; further: nearly all actives have a fitted effect of over 50% in size
# Numbers stand for hits; n = inactive; u = inconclusive; x = no result given; ! = not active in a repeat; [ ] = another dose, or the depositor's remark.
SMILES,Marburg entry inh,Cycloheximide cs,Vaccinia Venus,VACV mCherry inh,Shiga toxin inh,LASV entry inh
Cc1ccc(C)c(NC(=S)Nc2ncccc2C)c1,n,36,n,n,134,u
COc1cc(C)ccc1OCc1cc(C(=O)N2CCN(C3CCCCC3)CC2)no1,x,47.6,x,x,58.4,x
COc1cc(C2N(c3ccccc3)CCN2c2ccccc2)ccc1OC(C)=O,n,47.1,n,x,n,n
Cc1cc(C(=O)Nc2cccnc2)cs1,n,12,n,n,n,n
Cn1cccc1CNC(=O)Nc1ccc(Cl)c(Cl)c1,n,37,n,n[1.46 µM],n,u
Cc1cc(C)n2cc(CSc3nc4ccccc4s3)nc2n1,u,36,n,n,40,n
Cc1c(NC(=O)c2ccc(-c3ccc(F)cc3)o2)cccc1-c1nc2ncccc2o1,x,x,n,n,x,n
Cc1ccc(C(=O)Nc2cccc3cccnc23)cc1Cl,u,x,n,n,x,n
C/C(=N\OC(=O)c1ccc(F)cc1)c1sc(-c2ccccc2)nc1C,u,19,n,x,n,n
COc1cccc(CNc2nc(-c3cccnc3)nc3ccccc23)c1,n,n,n,n,n,n
Cc1ccc(C2C(N)C(=O)N2c2ccc(C)cc2)cc1 (stereo not given),x,n,x,x,n,x
c1ccc(N2OCC3Cn4c(nc5ccccc54)C32)cc1 (stereo not given),x,26.5,n,n,42.0,x
C=CCN1CC[C@]23CCCCC2[C@H]1Cc1ccc(O)cc13 (stereo not given in full),7.9µM!,x,x,x,x,n
COc1ccnc(N2CCN(c3ccccc3)CC2)c1C#N,n,29.1,n,n,39.9,n
Cc1cc(C)cc(-c2cc3c(c(-c4c(O)c(-c5cc(C)cc(C)c5)cc5c4CCCC5)c2O)CCCC3)c1,n,x,x,x,x,x
COc1ccc(C(=O)COC(=O)c2cccnc2SC)cc1,n,30.3,n,n,n,n
COc1cc2c(cc1OC)[C@@H]1C(=O)c3ccc4c(c3O[C@@H]1CO2)C[C@H](C(C)C)O4,7.1µM,n,n,n,n,u
Cc1c(C(=O)NCC2CCCO2)oc2ccc(S(=O)(=O)N3CC(C)CC(C)C3)cc12 (stereo not given),n,n,n,n,n,x
CCOC(=O)c1csc(NC(=O)C2CCCCC2)n1,n,26.5,n,n,58.9,n
CCc1ccc(OCC(=O)NC(NC(=S)Nc2ccc(Cl)cc2)C(Cl)(Cl)Cl)cc1 (stereo not given),u,n,u,n,n,u
CC(C)(C)N1C(=O)[C@@H]2[C@H]3[C@H](O)[C@H](O)CC(=NOCc4ccccc4)[C@H]3CC[C@H]2C1=O,n,x,x,x,x,x
Cc1ccc2nc(-c3ccc(NC(=O)CSc4nccc(=O)[nH]4)cc3)sc2c1,u,36.8,n,n,117.4,u
CCOc1ccc(CNC(=O)Cn2c(=O)c3cccn3c3ccc(F)cc32)cc1,x,x,n,n,x,n
NC(=O)C(=O)NN=C1CCC(c2ccccc2)CC1 (stereo not given),n,n,n,n,n,n
Cn1c2ccccc2c(=O)c2ccc(F)cc21,x,16,n,n,n,x
SMILES,Marburg entry inh,Cycloheximide cs,Vaccinia Venus,VACV mCherry inh,Shiga toxin inh,LASV entry inh
Cc1cccc(C(=O)O/N=C(\N)c2ccc(Br)cc2)c1,n,56,n,n[1.46 µM],n,n
Cc1ccc(S(=O)(=O)/C(C#N)=C/c2c[nH]c3ccccc23)cc1,n,n,n,n,n,n
COc1ccc(-c2nc(SCC(=O)Nc3ccccc3)c(-c3ccc(F)cc3)[nH]2)cc1OC,n,x,n,n,x,n
CC(=O)Nc1cc(-c2cccnc2)cn2c(-c3cccc(C(F)(F)F)c3)cnc12,x,x,12.6µM,10µM,x,x
Cc1c(Cl)cccc1Nc1nn2c(=O)c3ccc(C(=O)NCCc4ccccc4)cc3nc2s1,x,x,u,u,x,n
CCCc1ccc2oc(C(=O)NCCN3CCCC(O)C3)c(C)c2c1 (stereo not given),u,34,n,n,77,u
COc1ccc(/C=C(\C#N)c2nc3ccccc3[nH]2)cc1O,u,19,n,n,29,n
Cc1cccn2c(=O)c(C(=O)NCc3ccc(F)cc3)c(O)nc12,n,x,n,n,x,x
Cc1ccccc1C(=O)c1cccn1CC(=O)NCc1ccc(F)cc1,n,n,n,n,n,n
Nn1nnc2ccccc21,n,13.9,n,n,n,n
Cc1nn(C(C)(C)C)c(OC(=O)C(C)(C)C)c1Sc1ccccc1,n,x,n,n,x,u
CC(C)(C)c1cc[n+](C2=C([O-])c3ccccc3C(=O)/C2=N\S(=O)(=O)c2cccs2)cc1,10µM,41,u,u,73,u
COc1cc(CN(C(=O)COc2ccc(F)cc2)c2ccccn2)cc(OC)c1OC,n,x,n,n,x,n
CCCCN(CC)CCCNC(=O)C1CCN(c2nc3ccc(CC)cc3s2)CC1,u,x,n,n,x,u
O=C(Cn1nnc(-c2cccs2)n1)OC1CCCCC1,u,18,x,x,n,n
CC1CCCC(C)N1C(=C(Cl)Cl)C(=C1SCCS1)[N+](=O)[O-] (stereo not given),u,n,n,n,n,n
Oc1ccc(NCc2ccc(OCc3ccccc3)cc2)cc1,u,50,n,n,153,u
O=C(COC(=O)c1ccccc1Oc1ccccc1)Nc1ccc(Br)cc1,x,x,n,n,x,x
O=C(Nc1c(Cl)ccc2nsnc12)c1ccc(Br)o1,x,x,n,n,x,x
Fc1ccc(C2=CC(c3ccco3)n3ncnc3N2)cc1 (stereo not given),n,n,n,n,n,n
CCOC(=O)c1cnc2ccc(OCC)cc2c1NCc1ccccc1,u,19.4,n,n,42.1,u
O=Cc1cn(Cc2ccccc2F)c2ccccc12,u,n,n,u,n,u
COc1ccc(NC(=O)CCSc2ccc(C)cc2)cc1S(=O)(=O)Nc1ccccc1Cl,u,n,n,n,n,12.6µM
Cc1nc2cc(NC(=O)CCS(=O)(=O)c3ccccc3)ccc2s1,n,37,x,x,58,x
COc1ccc(NC(=O)c2cc3c(s2)CCC(C)C3)cc1S(=O)(=O)N1CCOCC1 (stereo not given),u,n,u,u,n,23µM
SMILES,Marburg entry inh,Cycloheximide cs,Vaccinia Venus,VACV mCherry inh,Shiga toxin inh,LASV entry inh
CCN(c1cccc(C)c1)S(=O)(=O)c1cc(Br)cc2c1N(C(C)=O)C(C)C2 (stereo not given),u,x,n,n,x,n
c1ccc(NC2=Nc3ccccc3CC2)cc1,n,37,n,x,45,u
O=C(Nc1ccc(Cl)cn1)c1ccc([N+](=O)[O-])o1,u,45,n,n,119,u
Cc1ccc(CNC(=O)CCn2cnc3ccccc3c2=O)cc1,x,x,n,n,x,n
O=C(c1ccccc1)c1cc2ccccc2oc1=O,n,n,n,n,59.6,n
CCC1(C2CCN(C(=O)c3cc(F)ccc3F)CC2)NC(=O)N(CCc2scnc2C)C1=O (stereo not given),x,x,n,n,x,x
Cc1ccccc1/C(=N\S(=O)(=O)c1ccc(Br)cc1)Nc1ccccc1,x,x,n,n,x,x
Cc1nc2ccc(OC(=O)c3ccccc3)cc2s1,x,13.5,x,x,n,x
CN(C)c1ccc(C(=O)Nc2nc3c(s2)CCCC3)cc1,u,45,n,u,21,u
